# Data: PubChem BioAssay (Tox21)
# Records with an inconclusive call do not appear. Active and inactive are the calls of the source. Calls follow the shape of the dose curve; as a rule, active = well fitted cell-killing curve with a large enough effect in the repeat runs; inconclusive = weak or mixed curves; inactive = no such curve, though single readings can be large or run the other way.
# Test: qHTS assay to identify small molecule antagonists of the androgen receptor (AR) signaling pathway - cell viability counter screen (AID 743033; also: nearly all actives have a fitted effect of over 45% in size)
# Conditions: AR-bla HEK293 viability, CellTiter-Glo luminescence, 16 h; series mostly up to 58.5 µM; activity change, negative = cytotoxicity: at the top concentration
# Description: National Center for Advancing Translational Sciences [NCATS]
# NIH Chemical Genomics Center [NCGC]
# U.S. Environmental Protection Agency [EPA]
# National Institutes of Environmental Health Sciences [NIEHS]
# National Toxicology Program [NTP]
# U.S. Food and Drug Administration [FDA]
# Androgen receptor (AR), a nuclear hormone receptor, plays a critical role in AR-dependent prostate cancer and other androgen related diseases. Endocrine disrupting chemicals (EDCs) and their interactions with steroid hormone receptors like AR may cause disruption of normal endocrine function as well as interfere with metabolic homeostasis, reproduction, developmental and behavioral functions. To identify the compounds that inhibit AR signaling, GeneBLAzer AR-UAS-bla-GripTite cell line (Invitrogen, Carlsbad, CA, USA) containing a beta-lactamase reporter gene under control of an Upstream Activator Sequence (UAS) stably integrated into HEK293 cells was used to screen the Tox21 10K compound library. The cytotoxicity of the Tox21 compound library against the AR-bla cell line was tested in parallel by measuring the cell viability using CellTiter-Glo assay in the same wells.
# Tox21 Assay Protocol Summary:
# AR-bla cells were dispensed at 2,000 cells/5 uL of assay medium per well into black wall/clear-bottom 1536-well plates using a Multidrop Combi (ThermoFisher Scientific, Waltham, MA) dispenser. After the assay plates were incubated at a 37C and 5% CO2 for 4 hr, 23 nL of compounds dissolved in DMSO, positive controls or DMSO only was transferred to the assay plate by a Pintool station (Kalypsys, San Diego, CA), followed by addition of 1 uL of agonist (R1881) in culture medium using a Bioraptr Flying Reagent Dispenser (FRD) workstation (Beckman Coulter, Indianapolis, IN, USA). The plates were incubated at a 37C and 5% CO2 for 16 h. After 1 uL of LiveBLAzerTM B/G FRET substrate was added using a Bioraptr FRD, the plates were incubated at room temperature for 2 h and fluorescence intensity was measured by an Envision plate reader (PerkinElmer, Shelton, CT). For cell viability readout that measures cytotoxicity, 4 ul/well of CellTiter-Glo reagent was added into the assay plates using a Bioraptr FRD. After 30 min incubation at room temperature, the luminescence intensity in the plates was measured using a ViewLux (PerkinElmer) plate reader.
# % is scaled to controls: 0 for no effect and ±100 for the full control effect; potency is read from the fitted curve at half-maximal effect.
SMILES,"activity change, negative = cytotoxicity",Potency
Cc1cc(C(=C2C=CC(=Nc3ccc(S(=O)(=O)O)cc3S(=O)(=O)O)C=C2)c2ccc(Nc3ccc(S(=O)(=O)O)cc3)cc2)ccc1N,-14.4% (inactive),
Nc1ccc(C(=O)OCCCOC(=O)c2ccc(N)cc2)cc1,-7.22% (inactive),
CCC1(C)CC(=O)NC1=O (stereo not given),4.92% (inactive),
CC1=CC(O)CC(C)(C)C1 (stereo not given),3.36% (inactive),
[O]=[Bi],-10.1% [at 7.04 µM] (inactive),
Fc1c(F)c(F)c(Br)c(F)c1F,3.35% (inactive),
O=C(O)c1ccc(CO)o1,4.08% [at 78.9 µM] (inactive),
COc1ccccc1N=Nc1c(S(=O)(=O)O)cc2cc(S(=O)(=O)O)cc(NC(C)=O)c2c1O,0.916% (inactive),
CCCCCCCCCCCC(=O)[O][Sn]([CH2]CCC)([CH2]CCC)[O]C(=O)CCCCCCCCCCC,-34.4% (inactive),
CO/N=C1\CN(c2nc3c(cc2F)c(=O)c(C(=O)O)cn3C2CC2)CC1CN (stereo not given),-29% (inactive),
N#C/C(=C1/SC[C@@H](c2ccc(Cl)cc2Cl)S1)n1ccnc1,-17.4% (inactive),
O=C(CCCN1CCC(O)(c2ccc(Br)cc2)CC1)c1ccc(F)cc1,-12.1% [at 27 µM] (inactive),
CC(C)OCC1CO1 (stereo not given),0.259% (inactive),
Cc1cc(O)c2c(O)c3c(O)cccc3cc2c1,-1.11% (inactive),
Cc1ccc(/C=N/n2c(-c3ccccc3)csc2=S)cc1,-11.1% (inactive),
Cc1c(C(=O)NN2CCCCC2)nn(-c2ccc(Cl)cc2Cl)c1-c1ccc(Cl)cc1,-17.2% (inactive),
CCCCCCCC/C=C\CCCCCCCC(=O)OC,-4.38% (inactive),
CCC(C(=O)OCCOCCN(CC)CC)c1ccccc1 (stereo not given),4.36% (inactive),
CC(C)(C)CC(C)(C)c1ccc(OCCO)cc1,,21.8 µM (active)
CCn1nc(C)c2c1C(=O)NCC(c1ccc(O)cc1)=N2,7.37% (inactive),

SMILES,"activity change, negative = cytotoxicity",Potency
CCCCCCCCCOC(C)=O,15.3% (inactive),
CCCCN(CCCC)CCCOC(=O)c1ccc(N)cc1,-11.9% [at 27 µM] (inactive),
CC#N,0.537% [at 78.9 µM] (inactive),
CCOC(=O)c1ccccc1C,-0.273% (inactive),
C[N+]1(C)CCC(=C(c2ccccc2)c2ccccc2)CC1,-13.3% [at 27 µM] (inactive),
O=C(O)c1cccc(O)c1,1.24% [at 78.9 µM] (inactive),
CCCCOC(=O)CCS,11.3% (inactive),
CC(CCO)CCc1ccccc1 (stereo not given),1.83% (inactive),
CN(C(=O)C(Cl)Cl)c1ccc(OC(=O)c2ccco2)cc1,-21.2% (inactive),
CC1=NN(c2ccc(C(=O)O)cc2)C(=O)C1,10.4% (inactive),
CN1C(=O)CC(C)(c2ccccc2)C1=O (stereo not given),3.5% (inactive),
CCN(Cc1cccc(S(=O)(=O)O)c1)c1ccc(C(=C2C=CC(=[N+](CC)Cc3cccc(S(=O)(=O)[O-])c3)C=C2)c2ccccc2)cc1,7.99% (inactive),
CCC(C)(O)CCC=C(C)C (stereo not given),9.08% (inactive),
O=C(O)C(Cc1cc(I)c(O)c(I)c1)c1ccccc1 (stereo not given),-6.18% (inactive),
CC1=C(/C=C/C(C)=C\C=C\C(C)=C\C(=O)O)C(C)(C)CCC1,-8.91% (inactive),
Cc1cc(S(=O)(=O)O)ccc1N=Nc1c(O)ccc2ccccc12,5.54% (inactive),
O=c1[nH]c2ccc(S(=O)CCN3CCC(Cc4ccc(F)cc4)CC3)cc2o1 (stereo not given),-17.9% (inactive),
CC(=N\O)/C(C)=N/O,1.37% (inactive),
Cc1nc2ccccn2c(=O)c1CCN1CCC(C(=O)c2ccc(F)cc2)CC1,1.75% (inactive),
CC(=O)Nc1ccccc1C,-3.73% [at 78.9 µM] (inactive),
